Only some compounds are listed: those with a hit (about 3.3% of all), similar ones and a draw of the others.
SIRT5 block: blocks human SIRT5 desuccinylation of peptide | Q9NXA8 | AID 652115 | inhibition, % at 15 µM | Purified SirT5, succinyl-peptide AMC, trypsin-coupled fluorescence | hit rate 1.1% among 330,000; in the data active = inhibition above about 15%
ERAP1 inh: ERAP1 (human) enzyme inhibition. AID 652197. recombinant ERAP1, Leu-AMC fluorescence, 60 min. Q9NZ08. inhibition, % at 10.7 µM. hit rate 0.15% among 340,000;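 active = mean replicate inhibition of at least 30%, or all replicates individually reaching that 30% level; inactive = mean below 30% and not every replicate reaching it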;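 also: 0% = neutral control wells and 100% = L-leucinethiol positive control wells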
Casp6 inh: caspase-6 (human) enzyme inhibition; P55212; purified caspase-6, Z-VEID-R110 cleavage fluorescence; inhibition, % at 12.5 µM; hit rate 0.53% among 350,000;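 active = mean inhibition across replicates at least about 35%, with every replicate also reaching that limit, limit read from the data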;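 also: 0% = median of neutral control wells and 100% = no fluorescence left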
Target sequence (P55212 24-179 limits assumed): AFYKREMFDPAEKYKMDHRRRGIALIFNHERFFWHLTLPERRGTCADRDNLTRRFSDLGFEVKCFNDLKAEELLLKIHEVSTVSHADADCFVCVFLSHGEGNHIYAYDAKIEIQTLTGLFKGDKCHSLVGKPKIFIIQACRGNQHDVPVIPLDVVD
Target sequence (P55212 194-293 limits assumed): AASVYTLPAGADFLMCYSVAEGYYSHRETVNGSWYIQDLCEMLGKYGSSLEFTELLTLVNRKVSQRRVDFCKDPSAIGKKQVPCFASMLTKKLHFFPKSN
GSIS activator: GLuc luminescence reporter in INS-1E cells, primary screen for activators of glucose-dependent secretion of insulin. hit rate 0.61% among 370,000. activation, % at 16.6 µM. INS-1E GLuc reporter insulin secretion, 2-3 h. AID 743287;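 active = lowest replicate activation of at least 40%, so every replicate reaches that level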;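 also: 0% = median of neutral control wells and 100% = median of IBMX positive control wells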
FGF22 binding: binders of recombinant human FGF22 by thermal shift; SYPRO orange fluorescence; percent of sucrose octasulfate shift, DMSO zero; activity (Tm shift, normalised), % at 9.99 µM; hit rate 1.5% among 340,000; AID 651658;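 active = mean Tm shift, scaled 0 neutral to 100 positive control, at about 1.3% or above, every replicate too, limit read from the data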
An asterisk follows results filed as active; / = no result shown.

SMILES	SIRT5 block	ERAP1 inh	Casp6 inh	GSIS activator	FGF22 binding
CC(=O)Nc1sc(C)c(C)c1C(=O)OCC(=O)Nc1cc(S(C)(=O)=O)ccc1Cl	3	-2	-4	56*	0
COc1ccc(C(C)=O)cc1CSc1nnc(Nc2ccccc2C)s1	/	/	/	12	/
COc1ccc(S(=O)(=O)Nc2ccc3c(c2)C(=O)N([C@@H](C)CO)C[C@H](C)[C@H](CN(C)C(=O)Cc2ccccc2)OCCCC[C@@H](C)O3)cc1	7	-1	0	-17	0
Cc1cc(N2CCOCC2)nc(N2CCOCC2)n1	-1	-2	-1	7	43*
CN(CC(=O)O)S(=O)(=O)c1ccc2c(c1)n(C)c(=O)c(=O)n2C	1	1	-3	/	44*
CN(C)C=NC(=O)c1ccc(N2CCN(c3ncc(C(F)(F)F)cc3Cl)CC2)cc1	/	/	/	72*	/
C[C@H](CO)N1C[C@H](C)[C@@H](CN(C)CC2CC2)Oc2cc(-c3cccc(C#N)c3)ccc2S1(=O)=O	16*	0	0	14	0
CC(C)(C)[S@](=O)N1Cc2cc(C(=O)N[C@H]3CCN(Cc4ccccc4)C3)nc(-c3cccc(-c4ccncc4)c3)c2[C@@H]1CCO	8	0	3	-41	0
COc1ccccc1-c1ccc2c(c1)[C@H]1[C@H](CCN1C(=O)C1CCOCC1)[C@H](CO)N2	3	0	-1	11	0
COc1ccc(N2CCN(C(c3cccs3)C(C)NC(=O)c3ccc4c(c3)OCO4)CC2)cc1 (centres undefined)	-6	1	-1	-14	43*
CCOC(=O)c1c(/N=C/C2=C(O)CC(C)(C)CC2=O)sc(C(C)=O)c1C	0	3	1	12	43*
C=C1C(=O)[C@]23C[C@H]1CCC2[C@]1(C)C(=O)CC[C@@](C)(C(=O)O)C1C[C@@H]3O (some centres undefined)	-4	/	5	93*	0
CCCNC(=O)N1C[C@@H]2[C@H](c3ccccc31)[C@H](CO)N2C(=O)c1ccccc1	-1	/	/	0	/
C[C@H]1CCCCO[C@H](CN(C)Cc2ccc(Cl)c(Cl)c2)[C@@H](C)CN([C@@H](C)CO)C(=O)c2cc(NC(=O)Nc3ccc(C(F)(F)F)cc3)ccc2O1	-5	1	-3	12	0
C[C@@H]1CN([C@@H](C)CO)S(=O)(=O)c2ccc(-c3cncnc3)cc2O[C@@H]1CN(C)C(=O)NC1CCCC1	-2	4	-1	-8	0
COc1ccc(S(=O)(=O)N(C)C[C@H]2Oc3cc(C#CC4CC4)ccc3S(=O)(=O)N([C@@H](C)CO)C[C@@H]2C)cc1	22*	3	-1	0	0
COc1ccc(NC(=O)[C@H](C)NS(=O)(=O)c2ccc(NC(C)=O)cc2)cc1Cl	/	-7	0	3	0
CCOc1cc(N2CCOCC2)c(OCC)cc1NS(=O)(=O)c1cc(NC(C)=O)ccc1OC	2	3	37*	-8	-1
CN(C)/C=C1\Oc2ccc3ccccc3c2C1=O	112*	-1	9	3	0
O=C1CN(Cc2ccccc2)C[C@H]2[C@@H](c3ccc(-c4ccccc4F)cc3)[C@@H](CO)N12	0	1	1	26	/
OCC(O)C1OC(Nc2ccc(Br)cc2)C(O)C1O (centres undefined)	1	3	0	13	43*
CCNC(=O)C1(C)CCN(Cc2ccc(C(F)(F)F)cc2)C1 (centres undefined)	5	0	0	2	0
CC(=NNC(=O)c1ccncc1)c1ccccc1Cl	/	-2	-2	-8	0
O=C(C[C@@H]1CC[C@H]2[C@@H](COC[C@H](O)CN2Cc2ccc(C(F)(F)F)cc2)O1)NCCc1ccccc1	0	-1	-3	-14	0
Cc1cccn2c(=O)nc(SCC(=O)N3CCCCC3)nc12	-7	-1	2	43*	0
C[C@@H]1CN([C@@H](C)CO)C(=O)c2cc(NS(=O)(=O)c3ccc(F)cc3)ccc2O[C@@H](C)CCCCO[C@@H]1CN(C)S(=O)(=O)c1ccc(Cl)cc1	25*	4	-1	12	0
Cc1ccc(CNC(=O)C2CCCN(S(=O)(=O)N3CC(C)CC(C)C3)C2)cc1 (centres undefined)	20*	0	-2	-4	0

Screens deposited in PubChem BioAssay by Broad Institute.
